Experimental data taken from PubChem BioAssay AID1159580 (chemical genetic matrix, 2015).
Screen size: about 5,500 compounds; about 2,000 (36%) were called active. Not shown: some 18% with an inconclusive outcome. The list shows a part of the results. Values without a mark were called inactive. No stated cut-off is given here; in the data, active means normalized growth mostly below about 0.91 (no sharp cut-off); inconclusive means no clear call, values can overlap the other calls; inactive means mostly above about 0.92.

Experiment: chemical genetic growth profiling, strain panel (AID 1159580);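 further: tested at 20 µM; growth read once vehicle control cultures reached saturation at 30 °C; 1 = growth at the plate median or of vehicle wells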
Conditions: growth OD

Q: Which results are given for `O=C1C[C@@H](c2ccccc2)Oc2cc(O)cc(O)c21`?
A: normalized growth (S. cerevisiae deletion strains, locus YBR021W, strain FUR4, stronger effect = lower value): 0.958; normalized growth (S. cerevisiae deletion strains, locus YBR229C, strain ROT2, stronger effect = lower value): 0.927; normalized growth (S. cerevisiae deletion strains, locus YCL029C, strain bik1, stronger effect = lower value): 0.939; normalized growth (S. cerevisiae deletion strains, locus YDL035C, strain GPR1, stronger effect = lower value): 0.884; normalized growth (S. cerevisiae deletion strains, locus YDL074C, strain BRE1, stronger effect = lower value): 0.858; normalized growth (S. cerevisiae deletion strains, locus YDL101C, strain DUN1, stronger effect = lower value): 0.899; normalized growth (S. cerevisiae deletion strains, locus YDL134C, strain PPH21, stronger effect = lower value): 0.903; normalized growth (S. cerevisiae deletion strains, locus YDL185W, strain tfp1, stronger effect = lower value): 0.932; normalized growth (S. cerevisiae deletion strains, locus YDL192W, strain arf1, stronger effect = lower value): 0.871 (active); normalized growth (S. cerevisiae deletion strains, locus YDR101C, strain arx1, stronger effect = lower value): 0.943; normalized growth (S. cerevisiae deletion strains, locus YDR150W, strain NUM1, stronger effect = lower value): 0.949; normalized growth (S. cerevisiae deletion strains, locus YDR162C, strain NBP2, stronger effect = lower value): 0.859; normalized growth (S. cerevisiae deletion strains, locus YDR318W, strain mcm21, stronger effect = lower value): 0.875 (active); normalized growth (S. cerevisiae deletion strains, locus YDR388W, stronger effect = lower value): 0.95; normalized growth (S. cerevisiae deletion strains, locus YDR502C, strain sam2, stronger effect = lower value): 0.892 (active); normalized growth (S. cerevisiae deletion strains, locus YEL061C, strain CIN8, stronger effect = lower value): 0.957; normalized growth (S. cerevisiae deletion strains, locus YER110C, stronger effect = lower value): 0.924; normalized growth (S. cerevisiae deletion strains, locus YER155C, strain BEM2, stronger effect = lower value): 0.955; normalized growth (S. cerevisiae deletion strains, locus YER167W, strain BCK2, stronger effect = lower value): 0.947; normalized growth (S. cerevisiae deletion strains, locus YGL078C, strain dbp3, stronger effect = lower value): 0.947; normalized growth (S. cerevisiae deletion strains, locus YGL086W, strain mad1, stronger effect = lower value): 1; normalized growth (S. cerevisiae deletion strains, locus YGL248W, strain PDE1, stronger effect = lower value): 0.884 (active); normalized growth (S. cerevisiae deletion strains, locus YGR078C, strain PAC10, stronger effect = lower value): 0.86; normalized growth (S. cerevisiae deletion strains, locus YGR135W, strain pre9, stronger effect = lower value): 0.843 (active); normalized growth (S. cerevisiae deletion strains, locus YGR252W, strain gcn5, stronger effect = lower value): 0.595 (active); normalized growth (S. cerevisiae deletion strains, locus YHR030C, strain SLT2, stronger effect = lower value): 0.97; normalized growth (S. cerevisiae deletion strains, locus YHR079C, strain IRE1 (second series), stronger effect = lower value): 0.952; normalized growth (S. cerevisiae deletion strains, locus YHR094C, strain hxt1, stronger effect = lower value): 0.934; normalized growth (S. cerevisiae deletion strains, locus YHR129C, strain ARP1, stronger effect = lower value): 0.942; normalized growth (S. cerevisiae deletion strains, locus YHR200W, strain rpn10, stronger effect = lower value): 0.942; normalized growth (S. cerevisiae deletion strains, locus YIL066C, strain RNR3, stronger effect = lower value): 0.887; normalized growth (S. cerevisiae deletion strains, locus YIL073C, strain SPO22, stronger effect = lower value): 0.91; normalized growth (S. cerevisiae deletion strains, locus YIL125W, strain kgd1, stronger effect = lower value): 0.957; normalized growth (S. cerevisiae deletion strains, locus YIR030C, strain dcg1, stronger effect = lower value): 0.942; normalized growth (S. cerevisiae deletion strains, locus YJL095W, strain BCK1, stronger effect = lower value): 0.816; normalized growth (S. cerevisiae deletion strains, locus YJL134W, strain LCB3, stronger effect = lower value): 0.963; normalized growth (S. cerevisiae deletion strains, locus YJL168C, strain set2, stronger effect = lower value): 0.961; normalized growth (S. cerevisiae deletion strains, locus YJL187C, strain SWE1 (second series), stronger effect = lower value): 0.893; normalized growth (S. cerevisiae deletion strains, locus YJR043C, strain POL32, stronger effect = lower value): 0.906; normalized growth (S. cerevisiae deletion strains, locus YJR075W, strain HOC1, stronger effect = lower value): 0.919; normalized growth (S. cerevisiae deletion strains, locus YKL009W, strain mrt4, stronger effect = lower value): 0.847 (active); normalized growth (S. cerevisiae deletion strains, locus YKL068W, stronger effect = lower value): 0.949; normalized growth (S. cerevisiae deletion strains, locus YKL085W, strain MDH1 (second series), stronger effect = lower value): 0.929; normalized growth (S. cerevisiae deletion strains, locus YKL085W, strain MDH1, stronger effect = lower value): 0.929; normalized growth (S. cerevisiae deletion strains, locus YKL190W, strain CNB1, stronger effect = lower value): 0.955; normalized growth (S. cerevisiae deletion strains, locus YKR001C, strain vps1, stronger effect = lower value): 0.878 (active); normalized growth (S. cerevisiae deletion strains, locus YLR039C, strain RIC1, stronger effect = lower value): 0.711; normalized growth (S. cerevisiae deletion strains, locus YLR058C, strain SHM2, stronger effect = lower value): 0.887 (active); normalized growth (S. cerevisiae deletion strains, locus YLR102C, strain apc9, stronger effect = lower value): 0.957; normalized growth (S. cerevisiae deletion strains, locus YLR262C, strain YPT6, stronger effect = lower value): 0.656; normalized growth (S. cerevisiae deletion strains, locus YLR268W, strain sec22, stronger effect = lower value): 0.943; normalized growth (S. cerevisiae deletion strains, locus YLR330W, strain CHS5, stronger effect = lower value): 0.946; normalized growth (S. cerevisiae deletion strains, locus YLR342W, strain FKS1 (second series), stronger effect = lower value): 0.79 (active); normalized growth (S. cerevisiae deletion strains, locus YLR371W, strain rom2, stronger effect = lower value): 0.968; normalized growth (S. cerevisiae deletion strains, locus YLR418C, strain cdc73, stronger effect = lower value): 0.711 (active); normalized growth (S. cerevisiae deletion strains, locus YML016C, strain PPZ1, stronger effect = lower value): 0.96; normalized growth (S. cerevisiae deletion strains, locus YML032C, strain rad52, stronger effect = lower value): 0.864 (active); normalized growth (S. cerevisiae deletion strains, locus YML124C, strain tub3, stronger effect = lower value): 0.947; normalized growth (S. cerevisiae deletion strains, locus YMR078C, strain ctf18, stronger effect = lower value): 0.929; normalized growth (S. cerevisiae deletion strains, locus YMR223W, strain ubp8, stronger effect = lower value): 0.862 (active); normalized growth (S. cerevisiae deletion strains, locus YMR307W, strain GAS1, stronger effect = lower value): 0.742; normalized growth (S. cerevisiae deletion strains, locus YNL067W, strain RPL9B, stronger effect = lower value): 0.884; normalized growth (S. cerevisiae deletion strains, locus YNL128W, strain TEP1, stronger effect = lower value): 0.936; normalized growth (S. cerevisiae deletion strains, locus YNL153C, strain GIM3, stronger effect = lower value): 0.895; normalized growth (S. cerevisiae deletion strains, locus YNL233W, strain BNI4, stronger effect = lower value): 0.886; normalized growth (S. cerevisiae deletion strains, locus YNL250W, strain rad50, stronger effect = lower value): 0.954; normalized growth (S. cerevisiae deletion strains, locus YNL271C, strain bni1, stronger effect = lower value): 0.93; normalized growth (S. cerevisiae deletion strains, locus YNL298W, strain CLA4, stronger effect = lower value): 0.877 (active); normalized growth (S. cerevisiae deletion strains, locus YNL307C, strain MCK1, stronger effect = lower value): 0.901 (active); normalized growth (S. cerevisiae deletion strains, locus YNL322C, strain KRE1, stronger effect = lower value): 0.938; normalized growth (S. cerevisiae deletion strains, locus YNR052C, strain pop2, stronger effect = lower value): 0.943; normalized growth (S. cerevisiae deletion strains, locus YOL012C, strain htz1): 0.987; normalized growth (S. cerevisiae deletion strains, locus YOL147C, strain pex11, stronger effect = lower value): 0.933; normalized growth (S. cerevisiae deletion strains, locus YOR061W, strain CKA2, stronger effect = lower value): 0.934; normalized growth (S. cerevisiae deletion strains, locus YOR069W, strain VPS5, stronger effect = lower value): 0.943; normalized growth (S. cerevisiae deletion strains, locus YOR136W, strain idh2, stronger effect = lower value): 0.968; normalized growth (S. cerevisiae deletion strains, locus YOR144C, strain elg1, stronger effect = lower value): 0.945; normalized growth (S. cerevisiae deletion strains, locus YOR184W, strain ser1, stronger effect = lower value): 0.757 (active); normalized growth (S. cerevisiae deletion strains, locus YOR316C, strain cot1, stronger effect = lower value): 0.943; normalized growth (S. cerevisiae deletion strains, locus YPL055C, strain LGE1, stronger effect = lower value): 0.844; normalized growth (S. cerevisiae deletion strains, locus YPL241C, strain CIN2, stronger effect = lower value): 0.955; normalized growth (S. cerevisiae deletion strains, locus YPR119W, strain clb2, stronger effect = lower value): 0.949; normalized growth (S. cerevisiae deletion strains, locus YPR141C, strain kar3, stronger effect = lower value): 0.955; normalized growth (S. cerevisiae deletion strains, locus YPR163C, strain tif3, stronger effect = lower value): 0.927; normalized growth (S. cerevisiae deletion strains, locus YPR167C, strain met16, stronger effect = lower value): 0.909 (active); normalized growth (S. cerevisiae deletion strains, strain wtn01, stronger effect = lower value): 0.99; normalized growth (S. cerevisiae strains, strain wild type, stronger effect = lower value): 0.927
